Assay outcomes deposited in PubChem BioAssay by National Center for Advancing Translational Sciences (NCATS).
Shown are actives, neighbours in structure and some others; about 2.6% of the full set was active somewhere.
BRCA1 expr act – activators of BRCA1 expression; MCF7-BRCA1-FFLuc reporter, luminescence, 48 h; response scale: scaled: vehicle 0%, 10 µM genistein 100%; Potency, µM (series often up to 46.1 µM), for inactives: at the top dose activation, actives largely listed as activators; AID 624202; 380,000 tested, 1.1% active; further: nearly all actives have a fitted effect of over 80% in size
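Cells: MCF7-BRCA1-FFLuc, 2000/well. Exposure: 48 h, 37 °C, 5% CO2. Read: luminescence, 15 min post-substrate. Controls: genistein 10 microM (maximal activation), DMSO (neutral).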
GLP1R inv ag – acts as inverse agonist at human GLP-1 receptor. Potency, µM (highest dose often 38.3 µM), without a hit: top-dose activity change, negative = inhibition, usual class: inhibitors. HEK293 GLP-1R CRE-luciferase, luminescence, 24 h; GLP-1R form is constitutively active. AID 624417. 410,000 tested, 1.6% active; further: on the % scale 0 is the no-effect control and ±100 the full control effect; nearly all actives have a fitted effect of over 55% in size
Target sequence (P43220 whole entry, looked up): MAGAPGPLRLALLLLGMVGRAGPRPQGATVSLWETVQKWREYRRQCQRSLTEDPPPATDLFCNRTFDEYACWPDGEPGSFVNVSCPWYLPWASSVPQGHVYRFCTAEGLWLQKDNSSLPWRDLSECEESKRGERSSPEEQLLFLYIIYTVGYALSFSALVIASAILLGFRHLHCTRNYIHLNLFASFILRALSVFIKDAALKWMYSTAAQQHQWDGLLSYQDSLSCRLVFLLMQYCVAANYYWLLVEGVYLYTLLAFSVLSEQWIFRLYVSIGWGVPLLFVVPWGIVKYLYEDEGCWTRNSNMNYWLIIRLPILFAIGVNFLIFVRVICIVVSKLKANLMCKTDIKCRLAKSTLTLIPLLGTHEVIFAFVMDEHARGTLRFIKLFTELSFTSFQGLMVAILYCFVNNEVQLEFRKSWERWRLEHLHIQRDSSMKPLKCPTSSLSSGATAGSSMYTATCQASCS
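Assay principle: reduced luminescence from a cAMP-responsive reporter in HEK293 cells co-expressing a constitutively active GLP-1R. Conditions: 24 hr compound incubation, 37 deg C, 5% CO2.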
HEK293 tox – cytotoxic in the GLP-1 receptor inverse agonist counter-screen; HEK293 cAMP-luciferase reporter cells, luminescence, 24 h; Potency, µM (doses to about 38.3 µM), inactives show top-dose activity change, negative = inhibition, usual class: inhibitors; 410,000 tested, 0.13% active; AID 624418;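 further: loss of luciferase light is scored as toxicity; on the % scale 0 is the no-effect control and ±100 the full control effect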
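1536-well qHTS counterscreen of the MLSMR; 200 cells/uL, 12 h pre-incubation, 23 nL cpd, 24 h at 37 deg C 5% CO2, luciferase detection reagent, 12 min RT, luminescence. Inhibition = undesired.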
GLP1R ag – activates the human GLP-1 receptor; P43220; HEK293 GLP-1R CRE-luciferase, luminescence, 4-6 h; cells express a hypersensitive GLP-1R form; Potency, µM (titrated, usually from 45.6 µM), without a hit: at the highest dose activation, actives largely listed as activators; 380,000 tested, 0.007% active; AID 624172; further: % of control where 0% means no effect
The depositor's hits bear a star. The call rests on the fitted dose curve; in most records, active means well fitted curve in the direction sought with a large enough effect; inconclusive means small, poorly fitted or top-dose-only effect, or another doubt; inactive means no such curve, though single readings can be large; an effect the other way counts as inactive or inconclusive. Potency means the concentration at half of the fitted maximal effect.

What do the screens show for `COc1cccc(-c2ncc3ccccc3c2COC(=O)c2ccc(F)cc2)c1`?
BRCA1 expr act: 16%; GLP1R inv ag: 11µM*; HEK293 tox: 0%; GLP1R ag: 11%

How did COC(=O)c1sccc1NC(=O)c1ccc2c(c1)OCO2 do in these assays?
BRCA1 expr act: -58%; GLP1R inv ag: 2%; HEK293 tox: -4%; GLP1R ag: 9%

What do the screens show for `Cc1cc(C)c(S(=O)(=O)NCC(c2ccc(N(C)C)cc2)N2CCc3ccccc32)c(C)c1` (stereo not drawn)?
GLP1R inv ag: 2µM*; HEK293 tox: 0%

What do the screens show for `Cc1ccc(-c2csc(NS(=O)(=O)c3cccc(F)c3)n2)o1`?
BRCA1 expr act: -12%; GLP1R inv ag: inconclusive; HEK293 tox: -6%; GLP1R ag: -5%

How did Cc1ccc2c(c1)cc1c(=O)n(CC(=O)N3CCCCC3)nc(C)n12 do in these assays?
GLP1R inv ag: -1%; HEK293 tox: 2%

How did Cn1cccc1C(=O)C(=O)Nc1ccccc1 do in these assays?
BRCA1 expr act: 7.1µM*; GLP1R inv ag: -21%; HEK293 tox: -4%; GLP1R ag: -18%

What do the screens show for `CCCCn1c(N)c(N(CCOC)C(=O)C2CCN(S(=O)(=O)c3ccc(Cl)cc3)CC2)c(=O)[nH]c1=O`?
BRCA1 expr act: 23%; GLP1R inv ag: 24%; HEK293 tox: -1%; GLP1R ag: -2%

Results for O=C(NCC1COc2ccccc2O1)c1ccccc1 (stereo not drawn) ?
BRCA1 expr act: 7.9µM*; GLP1R inv ag: 4%; HEK293 tox: 5%; GLP1R ag: 1%

What do the screens show for `CC1CCN(CC(=O)Nc2ccc(S(=O)(=O)N3CCCCC3)cc2)CC1`?
BRCA1 expr act: -13%; GLP1R inv ag: inconclusive; HEK293 tox: 13%; GLP1R ag: -7%

Results for COc1ccc(NC(=O)C[C@H]2C(=O)N(CCc3ccccc3)C[C@@H]2Cc2ccccc2)cc1 ?
BRCA1 expr act: 11%; GLP1R inv ag: inconclusive; HEK293 tox: -13%; GLP1R ag: 5%

How did CCOC(=O)C1=C(c2ccccc2)NC(N)=NC1c1ccc(OCc2ccc(C(=O)OC)cc2)cc1 (stereo not drawn) do in these assays?
BRCA1 expr act: -42%; GLP1R inv ag: 8.9µM*; HEK293 tox: inconclusive; GLP1R ag: 8%

What do the screens show for `CCN(CC)CCOC(=O)c1ccc(NC(=O)CCCN2C(=O)S/C(=C/c3ccc(OC)cc3)C2=S)cc1`?
BRCA1 expr act: -87%; GLP1R inv ag: 2.8µM*; HEK293 tox: inconclusive; GLP1R ag: -3%

How did Cc1ccccc1NC(=O)CSc1nc2ccccc2o1 do in these assays?
BRCA1 expr act: 13µM*; GLP1R inv ag: -5%; HEK293 tox: -11%; GLP1R ag: -8%

Results for c1ccc(Sc2ncnc3c2oc2ccccc23)nc1 ?
BRCA1 expr act: 11µM*; GLP1R inv ag: -26%; HEK293 tox: -19%; GLP1R ag: 5%

What do the screens show for `CC1CCN(CC(=O)Nc2ccc(N3CCCCCC3)cc2)CC1`?
BRCA1 expr act: -9%; GLP1R inv ag: 2.8µM*; HEK293 tox: -27%; GLP1R ag: 23%

Results for CCOc1ncccc1C(=O)OCC(=O)c1cc(C)n(Cc2ccco2)c1C ?
BRCA1 expr act: 74%; GLP1R inv ag: inconclusive; HEK293 tox: -4%; GLP1R ag: 5%

How did CCOC(=O)c1oc2ccc(CNC3CCCCC3)c(Cl)c2c1C do in these assays?
BRCA1 expr act: -10%; GLP1R inv ag: inconclusive; HEK293 tox: -27%; GLP1R ag: 17%

What do the screens show for `CCCCc1nc2cc(C(=O)N3CCC[C@H]3CO)ccc2o1`?
BRCA1 expr act: 65%; GLP1R inv ag: 17%; HEK293 tox: 8%; GLP1R ag: -5%

Results for CC(C)Cn1c(=O)c2ccccc2n2c(CCC(=O)NC(C)c3ccccc3)nnc12 (stereo not drawn) ?
GLP1R inv ag: 4%; HEK293 tox: -1%

What do the screens show for `COc1ccccc1CNC(=O)C1CCC(CNS(=O)(=O)c2ccc3c(c2)CCCC(=O)N3)CC1` (stereo not drawn)?
BRCA1 expr act: -25%; GLP1R inv ag: 16%; HEK293 tox: -1%
